Test results reported in PubChem BioAssay (Tox21).
“And” between values parts separate entries of the source, which are not always exact repeats. Equal entries are not always repeated. Results filed as inconclusive are left out. The source made the active and inactive calls. The call rests on the fitted dose curve; in most records, active means well fitted curve in the direction sought with a large enough effect in the repeat runs; inconclusive means weak or mixed curves; inactive means no such curve, though single readings can be large; an effect the other way counts as inactive or inconclusive.

Assays:
[1] = qHTS assay to identify small molecule agonists of the RXR signaling pathway - cell viability counter screen (AID 1159529); further: series mostly up to about 77 µM; nearly all actives have a fitted effect of over 50% in size
Procedure, shortened: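 Cell viability is measured by CellTiter-Glo luminescence, 30 min at room temperature, in wells already read for beta-lactamase. Engineered HEK 293T cells (RXR-alpha-UAS-bla) are dosed 16 hr at 37 C. Tetraoctyl ammonium bromide serves as positive control.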

[2] = qHTS assay to identify small molecule antagonists of the retinoid acid receptor (RAR) signaling pathway - cell viability counter screen (AID 1159551); further: nearly all actives have a fitted effect of over 35% in size
Procedure, shortened: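 Viability of C3RL4 cells is quantified from ATP by luminescence after 6 h treatment at 37 C with compounds and 1 uM retinol.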

[3] = qHTS assay to identify small molecule antagonists of the retinoic acid receptor (RAR) signaling pathway (AID 1159552; further: nearly all actives have a fitted effect of over 50% in size)
Procedure, shortened: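 Quantitative HTS in C3RL4 RARE-luciferase reporter cells. Compounds were added with 1 uM (final) retinol; luminescence was read after 6 hr.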

[4] = qHTS assay to identify small molecule agonists of the retinoic acid receptor (RAR) signaling pathway (AID 1159553); further: potency means the concentration at half of the fitted maximal effect
Procedure, shortened: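 Compounds dissolved in DMSO were pinned onto C3RL4 cells seeded the previous day, and plates were held 6 hr at 37 C. RARE-driven luciferase output was then read by luminescence.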

[5] = qHTS assay to identify small molecule antagonists of the estrogen related receptor (ERR) signaling pathway - cell viability counter screen (AID 1224818);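 further: series mostly up to about 46 µM; viability measured after 17.5 h of compound exposure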
Procedure, shortened: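 Cytotoxicity check run alongside the ERR antagonist screen: cells exposed to test compounds 17.5 h at 37 C, viability taken as CellTiter-Fluor fluorescence intensity.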

Measured: Potency

O=c1c(-c2ccc(O)cc2)coc2cc(O)cc(O)c12
active: [4] 1.9 µM and 1.37 µM and 2.37 µM
inactive: [1] | [2] | [3] | [5]

Cn1cnc2c1c(=O)[nH]c(=O)n2C
inactive: [1] | [2] | [3] | [4] | [5]

C=CC(=O)NC(C)(C)CS(=O)(=O)O
inactive: [1] | [2] | [3] | [4]

COc1ccccc1O
inactive: [1] | [2] | [5]

CCCCOC(=O)CCCCCCCCC(=O)OCCCC
inactive: [1] | [2] | [3] | [4]

CC(C)(C)CC(C)(C)c1ccc(O)c(-n2nc3ccccc3n2)c1
inactive: [2] | [3] | [4]

O=[N+]([O-])c1ccc(O)cc1
inactive: [1] | [2] | [3] | [4]

COCC(C)N (stereo not given)
inactive: [1] | [2] | [3] | [4]

O=C(OCc1ccccc1)c1ccccc1
active: [4] 2.43 µM and 29.8 µM
inactive: [1] | [2] | [3]

C#C[C@]1(O)CC[C@H]2[C@@H]3CCc4cc(O)ccc4[C@H]3CC[C@@]21C
inactive: [1] | [2] | [3] | [4]

NC(=O)N1c2ccccc2C=Cc2ccccc21
inactive: [1] | [2] | [3] | [4] | [5]
